Compound activity: PubChem, National Center for Advancing Translational Sciences (NCATS)
Sfp inh – Sfp phosphopantetheinyl transferase inhibition | Biochemical Sfp PPTase activity, qHTS | Potency, µM, without a hit: largest response in the series, negative = inhibition, most hits filed as inhibitors | AID 1490 | Q9F4F7 | 3.5% of 310,000 active;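 also: the enzyme is Sfp with the accession as filed and its product quenches rhodamine fluorescence; 0% = enzyme reaction without inhibitor and -100% = no enzyme wells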
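Compounds were incubated with enzyme (final 15 nM) for 15 min at room temperature before substrate addition started the reaction. Fluorescence at 525 nm excitation, 598 nm emission was recorded immediately and after 30 minutes.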
L3MBTL1 inh – L3MBTL1 (human) inhibition; 0.66% of 230,000 active; AlphaScreen L3MBTL1–H3K9me1 peptide binding; AID 485360; Q9Y468; Potency, µM (doses to about 57.1 µM), for inactives: at the top dose activity, negative = inhibition, hits mostly inhibitors; also: % is scaled to controls: 0 for no effect and ±100 for the full control effect; nearly all actives have a fitted effect of over 60% in size
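AlphaScreen proximity signal between nickel-chelate acceptor and streptavidin donor beads (final 10 ug/mL) reports binding of 50 nM L3MBTL1 to 75 nM biotin-H3 K9me1 peptide; complex incubated with compounds 30 min at room temperature; cefsulodin titration as control.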
JMJD2A Tudor – blocks the human JMJD2A Tudor domain; Potency, µM (highest dose often 114 µM), without a hit: at the highest dose activity change, negative = inhibition, most hits filed as inhibitors; AlphaScreen JMJD2A-Tudor / H3K4me3 peptide binding; 4.4% of 390,000 active; also: % is scaled to controls: 0 for no effect and ±100 for the full control effect; nearly all actives have a fitted effect of over 50% in size
BAZ2B inh – blocks human BAZ2B | Q9UIF8 | AlphaScreen BAZ2B-H3K14Ac peptide displacement | Potency, µM (titrated, usually from 114 µM), for the others: at the highest dose activity change, negative = inhibition, actives largely listed as inhibitors | 4.4% of 360,000 active; also: % is scaled to controls: 0 for no effect and ±100 for the full control effect; nearly all actives have a fitted effect of over 60% in size
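Complex of BAZ2B and biotin-H3K14Ac (50 nM apiece) forms over 30 min at RT, then faces library compounds up to 110 uM for another 30 min; AlphaScreen beads added, 20 min dark incubation, luminescence read.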
G9a block – G9a (human) methyltransferase inhibition; Potency, µM (top dose mostly 102 µM), inactives show at the top dose activity, negative = inhibition, hits mostly inhibitors; 8.8% of 350,000 active; Q96KQ7; AID 504332; G9a H3K9 monomethylation, AlphaScreen, 2 h; also: % is scaled to controls: 0 for no effect and ±100 for the full control effect; nearly all actives have a fitted effect of over 75% in size
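AlphaScreen read-out: biotin-H3K9 peptide (500 nM) methylation by 20 nM enzyme with 20 uM SAM, 2 h at room temperature after 15 min compound preincubation; anti-monomethyl H3K9 antibody plus donor/acceptor beads, 10 min dark.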
HP1b chromo inh – HP1-beta chromodomain-methylated histone interaction inhibition; AID 540317; 0.56% of 390,000 active; Potency, µM (doses to about 114 µM), for the others: at the highest dose activity change, negative = inhibition, usual class: inhibitors; AlphaScreen HP1-beta / biotin-H3K9me3 peptide binding; P83916; also: nearly all actives have a fitted effect of over 70% in size
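Compound inhibition of the preformed complex between 50 nM HP1-beta and 50 nM biotinylated H3K9me3 peptide was read by AlphaScreen. Buffer was PBS pH 7.4 with 0.01% Tween-20. Incubations ran 30 min at room temperature, with 10 ug/mL donor/acceptor beads.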
The depositor's hits bear a star; u = inconclusive; x = no result given; [ ] = dose if it differs, or a comment. The list is not random: actives were taken first. Their share in the collection is about 12%. Calls follow the shape of the dose curve; as a rule, active = well fitted curve in the direction sought with a large enough effect; inconclusive = small, poorly fitted or top-dose-only effect, or another doubt; inactive = no such curve, though single readings can be large; an effect the other way counts as inactive or inconclusive. Potency is read from the fitted curve at half-maximal effect.

SMILES	Sfp inh	L3MBTL1 inh	JMJD2A Tudor	BAZ2B inh	G9a block	HP1b chromo inh
O=C1c2cccnc2C(Nc2ccccc2)N1Cc1ccco1 (stereo not drawn)	50.1µM*	x	31.6µM*	56.2µM*	25.1µM*	11.3%
C=CCN(CC=C)CCOc1ccccc1	-25.8%	0.4%	3.55µM*	56.2µM*	12.6µM*	-18.0%
COc1ccc(C2=C(Nc3ccc(C)c(C)c3)c3ccccc3C2=O)cc1	x	x	u	-32.2%	u	u
C/C(=N\N(c1ccccc1)c1ccccc1)c1ccc(O)cc1	-0.6%	x	39.8µM*	50.1µM*	79.4µM*	u
O=C(CCC1N=C2c3ccccc3N=C(SCc3ccc(Cl)cc3)N2C1=O)N1CCN(c2ccccc2)CC1 (stereo not drawn)	x	x	-23.6%	-25.1%	6.4%[59 µM]	12.6%
COc1ccc(C2=C(Nc3ccc(C)cc3)c3ccccc3C2=O)cc1	4.6%	-13.3%	u	u	10.1%[59 µM]	1.4%
Cc1cccc2sc(N(CCN(C)C)C(=O)c3cc(Cl)sc3Cl)nc12	-24.2%	-9.4%	u	u	44.7µM*	-13.1%
CCOC(=O)NCCOc1ccc(Oc2ccccc2)cc1	-4.2%	x	x	x	x	x
CCN(C(=O)CSc1nc2ccccc2n1CC(C)C)c1c(N)n(Cc2ccccc2)c(=O)[nH]c1=O	x	x	-12.5%	x	x	52.6%
COc1cccc(-c2nc(S(=O)(=O)c3ccc(C)cc3)c(N3CCCCCC3)o2)c1	x	x	-22.3%	u	-41.1%[59 µM]	-15.3%
Fc1ccc(-n2c(-c3ccco3)n[nH]c2=S)cc1	79.4µM*	x	6.31µM*	-22.5%	u	15.1%
COc1cccc(/C=N/NC(=O)c2c(-c3ccccc3)noc2C)c1O	3.3%	-3.8%	u	44.7µM*	107.0%[59 µM]	19.1%
COc1cc(NC(=O)CSc2nc3nc(C)c(Cc4ccccc4Cl)c(C)n3n2)cc(OC)c1	x	x	u	-11.2%	1.8%[59 µM]	7.2%
CCN(CC(=O)Nc1ccc(NC(C)=O)cc1)C(=O)CCCSc1nc2ccccc2[nH]1	x	3.6%	-10.5%	9.1%	50.1µM*	8.8%
COc1ccc(CCNC(=O)CCCn2c(=O)c3ccccc3n(Cc3c(C)cc(C)cc3C)c2=O)cc1OC	x	x	-9.2%	3.6%	-2.3%[59 µM]	23.6%
CC(C)Nc1nc(Cl)nc(N(C#N)CN2C(=O)c3ccccc3C2=O)n1	-10.8%	-8.2%	u	-8.1%	28.2µM*	-8.0%
O=C(Nc1ccc(N2CCCCCC2)cc1)c1cccc(S(=O)(=O)N2CCOCC2)c1	x	u	25.1µM*	31.6µM*	1.78µM*	-44.7%
O=C(c1ccc2c(=O)n(Cc3ccco3)c(=S)[nH]c2c1)N1CCN(Cc2ccccc2)CC1	9.2%	-0.3%	-26.1%	0.5%	-4.0%[59 µM]	5.7%
COCCCn1c(SCC(=O)NCc2ccco2)nc2sc3c(c2c1=O)CCC3	u	-4.8%	-35.1%	-1.8%	50.1µM*	14.7%
Cc1cc(C(=O)CSc2nnnn2-c2ccc(O)cc2)c(C)n1C	-6.2%	25.3%	44.7µM*	-10.1%	u	u
O=c1cc(-c2ccc(OCc3ccccc3)cc2)oc2cc(OCc3ccccc3)cc(OCc3ccccc3)c12	x	u	u	x	x	16.8%
O=C(COC(=O)C1C2CC3OC(=O)C1C3C2)Nc1ccccc1 (stereo not drawn)	11.2%	x	-4.1%	7.3%	50.1µM*	6.6%
CCOC(=O)/C(=C/c1ccc(OC(=O)c2ccccc2)cc1)C(C)=O	u	-5.8%	8.5%	4.3%	44.7µM*	49.9%
Fc1ccc(CNc2ccccn2)cc1	-1.1%	10.5%	8.8%	5.2%	x	32.6%
Cc1cc(C)n2nc(SCC(=O)NC3CCCCC3)nc2n1	39.8µM*	x	23.3%	-1.0%	44.7µM*	53.5%
SMILES	Sfp inh	L3MBTL1 inh	JMJD2A Tudor	BAZ2B inh	G9a block	HP1b chromo inh
CCN(C(=O)CCS(=O)(=O)c1cc2c(cc1C)NC(=O)CO2)c1cccc(C)c1	x	x	16.1%	23.1%	2.8%[59 µM]	31.9%
CCN(CC(=O)Nc1ccccc1OC)C(=O)c1cccc(-n2cccc2)c1	8.4%	x	u	u	44.7µM*	-12.5%
COc1ccc(S(=O)(=O)NCCSCc2ccco2)cc1OC	28.2µM*	x	-33.5%	56.2µM*	12.1%[12.7 µM]	8.1%
COc1ccc(OC)c(CNc2ccc([N+](=O)[O-])cc2C)c1	-1.3%	x	28.2µM*	u	u	u
O=C(CSC1=Nc2ccccc2C2=NC(CC(=O)N3CCN(c4ccccc4)CC3)C(=O)N12)NCC1CCCO1 (stereo not drawn)	-5.9%	x	-10.0%	-22.5%	50.1µM*	19.3%
O=C(NNS(=O)(=O)c1ccc2ccccc2c1)c1cc(-c2ccccn2)nc2ccccc12	-13.0%	-0.7%	-32.6%	9.1%	79.4µM*	-9.7%
CC(NC(=O)CN1CCN(C(=O)c2cccs2)CC1)c1ccc(F)cc1F (stereo not drawn)	x	0.2%	-8.5%	x	x	32.2%
O=C(NCc1nc2ccccc2[nH]1)[C@H]1C[C@@H]1[C@H](NP(=O)(c1ccccc1)c1ccccc1)c1ccccc1	0.5%	x	x	x	x	x
CC[C@H](C)[C@@H](NC(=O)O[C@@H]1Cc2cc(Br)ccc2O[C@H]1c1cccc(OC)c1)C(=O)OC	-18.1%	x	x	x	x	x
O=c1nc2s/c(=C\c3ccc(-c4ccccc4[N+](=O)[O-])o3)c(=O)n2nc1-c1ccccc1	u	2.24µM*	2.8%	10µM*	u	30.6%
COc1ccc2[nH]c(=O)c(-c3nnn(-c4ccc(Cl)nc4)n3)cc2c1	x	x	50.1µM*	x	x	3.8%
CSc1nc2sc3c(c2c(=O)n1-c1ccc(C)c(Cl)c1)CCN(C(C)=O)C3	x	x	-32.4%	79.4µM*	-24.2%[59 µM]	30.9%
COc1ccc(NC(=O)CN(C)C(=O)c2cccc(Oc3ccccc3)c2)cc1	x	-3.2%	-22.0%	1.8%	u	22.6%
S=P(c1ccc(N2CCOCC2)cc1N1CCOCC1)(N1CCOCC1)N1CCOCC1	35.5µM*	3.6%	-32.0%	-29.9%	10µM*	u
